Assay [1] has as its target Adenosine receptor A1 (Bos taurus) (UniProt P28190). In words: NVS_GPCR_bAdoR_NonSelective: NovaScreen (NVS) G Protein-Coupled Receptor Assay for bovine Adenosine Receptor (AdoR), Non-selective Binding (AID 2283244). The method in brief:
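Cell-free binding with membranes from bovine striatum: radioligand displaced by test chemical, read after 1 h by filtration and scintillation. Single-point 25 uM duplicate primary, 50 uM top concentration in follow-up curves, DMSO baseline.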

Assay [2] has as its system rat Monoamine Oxidase, MAO-A, Central (MAOAC), gene 29253. The assay is described as follows: NVS_ENZ_rMAOAC: NovaScreen (NVS) Enzymatic Assay for rat Monoamine Oxidase, MAO-A, Central (MAOAC) (AID 2283243).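 Note: potency refers to inhibition seen as signal drop below DMSO baseline.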 On the procedure:
NVS_ENZ_rMAOAC is a biochemical, single-readout assay that uses extracted gene-proteins from Rat brain in a tissue-based cell-free assay. Measurements were taken 1.5 hours after chemical dosing in a 96-well plate.NVS_ENZ_rMAOAC is one of one assay component(s) measured or calculated from the NVS_ENZ_rMAOAC assay. It is designed to make measurements of enzyme activity, a form of enzyme reporter, as detected with scintillation counting signals by Lysate-based radiodetection technology.Data from the assay component NVS_ENZ_rMAOAC was analyzed into 1 assay endpoint. This assay endpoint, NVS_ENZ_rMAOAC, was analyzed in the positive analysis fitting direction relative to DMSO as the negative control and baseline of activity. Using a type of enzyme reporter, loss-of-signal activity can be used to understand changes in the enzymatic activity as they relate to the gene Maoa. Furthermore, this assay endpoint can be referred to as a primary readout, because this assay has produced multiple assay endpoints where this one serves a enzymatic activity function. To generalize the intended target to other relatable targets, this assay endpoint is annotated to the oxidoreductase intended target family, where the subfamily is monoamine oxidase.
(§1) Binding assays used specific radioligands (tritiated, iodinated) with non-radioactive competitive displacement ligands in agonist or antagonist protocols (as indicated) and various reference compounds and inhibitors to titrate specific binding to receptors and transporters. Most enzyme assays (CYPs, kinases, phosphatases, proteases, HDACs) used recombinant protein and specific substrates (fluorescence mostly, some colorimetric and radioactive) and inhibitors, followed by a biochemical separation of substrate and product. All assays for the biochemical HTS were initially run in duplicate at a single concentration (10 uM for CYP450 assays and 25 uM for all others). […] Each assay was run with positive and negative controls, and concurrent controls on every plate. The follow-up (secondary) screen tested active chemical-pairs in concentration series, as well as a few additional assays not tested in the primary screen, some selected negative inactives, and several cases re-run in the concentration series for confirmatory purposes.

Assay [3] in a line: NVS_GPCR_bNPY_NonSelective: NovaScreen (NVS) G Protein-Coupled Receptor Assay for bovine Neuropeptide Y (NPY) Receptor, Non-selective Binding (AID 2283245). The procedure, abridged: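 Displacement of radioligand from bovine hippocampal membrane receptors, read by filtration and scintillation counting after 1 hour. Concentration-response to a top of 50 uM followed a 25 uM duplicate primary screen. Loss of signal versus DMSO.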

Assay [4] concerns guinea pig Leukotriene B4 Receptor (LTB4), gene 100379538. The assay is described as follows: NVS_GPCR_gLTB4: NovaScreen (NVS) G Protein-Coupled Receptor Assay for guinea pig Leukotriene B4 Receptor (LTB4) (AID 2283247). The method in brief:
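Membranes from guinea pig spleen incubated 2 h with radioligand and compound; bound counts measured by filtration and scintillation. Screened first at 25 uM in duplicate, then actives titrated to a 50 uM top concentration relative to DMSO.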

Assay [5] has as its target guinea pig Leukotriene D4 Receptor (LTD4), CYSLTR1 (gene 100135514) (UniProt Q2NNR5). The assay is described as follows: NVS_GPCR_gLTD4: NovaScreen (NVS) G Protein-Coupled Receptor Assay for guinea pig Leukotriene D4 Receptor (LTD4) (AID 2283248). The procedure, abridged: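 Guinea pig lung membrane preparation; bound radioligand measured by filter scintillation after 1 h, loss of signal versus DMSO marking displacement. Compounds tested at 25 uM in duplicate, hits retested to max 50 uM.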

Assay [6] deals with human Serotonin, 5-Hydroxytryptamine Receptor 2A (5HT2A), HTR2A (gene 3356) (UniProt P28223). In words: NVS_GPCR_h5HT2A: NovaScreen (NVS) G Protein-Coupled Receptor Assay for human Serotonin, 5-Hydroxytryptamine Receptor 2A (5HT2A) (AID 2283249). The procedure: (§2) NVS_GPCR_h5HT2A is a biochemical, single-readout assay that uses extracted gene-proteins from Human cortex in a tissue-based cell-free assay. Measurements were taken 1.5 hours after chemical dosing in a 48-well plate.NVS_GPCR_h5HT2A is one of one assay component(s) measured or calculated from the NVS_GPCR_h5HT2A assay. It is designed to make measurements of radioligand binding, a form of binding reporter, as detected with scintillation counting signals by Filter-based radiodetection technology.Data from the assay component NVS_GPCR_h5HT2A was analyzed into 1 assay endpoint. This assay endpoint, NVS_GPCR_h5HT2A, was analyzed in the positive analysis fitting direction relative to DMSO as the negative control and baseline of activity. Using a type of binding reporter, loss-of-signal activity can be used to understand changes in the binding as they relate to the gene HTR2A. Furthermore, this assay endpoint can be referred to as a primary readout, because the performed assay has only produced 1 assay endpoint. To generalize the intended target to other relatable targets, this assay endpoint is annotated to the gpcr intended target family, where the subfamily is rhodopsin-like receptor.
human Serotonin, 5-Hydroxytryptamine Receptor 2A (5HT2A), HTR2A (gene 3356), sequence (P28223 whole entry, looked up): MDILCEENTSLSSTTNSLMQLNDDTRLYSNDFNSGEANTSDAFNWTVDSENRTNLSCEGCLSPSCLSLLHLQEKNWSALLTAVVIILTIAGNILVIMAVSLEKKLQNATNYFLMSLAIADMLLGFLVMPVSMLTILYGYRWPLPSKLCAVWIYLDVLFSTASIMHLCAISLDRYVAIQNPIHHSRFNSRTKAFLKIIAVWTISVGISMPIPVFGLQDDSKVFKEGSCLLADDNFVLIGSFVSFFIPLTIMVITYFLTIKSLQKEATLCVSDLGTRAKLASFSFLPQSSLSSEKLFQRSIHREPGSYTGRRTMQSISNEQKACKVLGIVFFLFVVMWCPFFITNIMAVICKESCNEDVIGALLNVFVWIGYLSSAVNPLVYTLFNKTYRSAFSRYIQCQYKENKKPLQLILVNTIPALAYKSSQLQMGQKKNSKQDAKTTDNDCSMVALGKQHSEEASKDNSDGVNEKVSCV
as §1

The test system of assay [7] is guinea pig Muscarinic, Peripheral (Mperiperal) Receptor, Non-selective Binding, gene 100379235. The assay is described as follows: NVS_GPCR_gMPeripheral_NonSelective: NovaScreen (NVS) G Protein-Coupled Receptor Assay for guinea pig Muscarinic, Peripheral (Mperiperal) Receptor, Non-selective Binding (AID 2283250). On the procedure: as §2, with “NVS_GPCR_gMPeripheral_NonSelective” for “NVS_GPCR_h5HT2A”, “Guinea pig bladder membranes” for “Human cortex”, “1 hour” for “1.5 hours”, “plate.NVS_GPCR_gMPeripheral_NonSelective” for “plate.NVS_GPCR_h5HT2A”, “NVS_GPCR_gMPeripheral_NonSelective,” for “NVS_GPCR_h5HT2A,”, “Chrm3.” for “HTR2A.”
Binding assays used specific radioligands (tritiated, iodinated) with non-radioactive competitive displacement ligands in agonist or antagonist protocols (as indicated) and various reference compounds and inhibitors to titrate specific binding to receptors and transporters. Most enzyme assays (CYPs, kinases, phosphatases, proteases, HDACs) used recombinant protein and specific substrates (fluorescence mostly, some colorimetric and radioactive) and inhibitors, followed by a biochemical separation of substrate and product. All assays for the biochemical HTS were initially run in duplicate at a single concentration (10 uM for CYP450 assays and 25 uM for all others). Assay-chemical combinations meeting a pre-defined threshold (e.g., 30% inhibition and other criteria defined below) were then run in singleton concentration-response format with maximum concentration of 20 uM for CYPs and 50 uM for all others. Each assay was run with positive and negative controls, and concurrent controls on every plate. The follow-up (secondary) screen tested active chemical-pairs in concentration series, as well as a few additional assays not tested in the primary screen, some selected negative inactives, and several cases re-run in the concentration series for confirmatory purposes.

The target of assay [8] is human Serotonin, 5-Hydroxytryptamine Receptor 5A (5HT5A), HTR5A (gene 3361) (UniProt P47898). The assay is described as follows: NVS_GPCR_h5HT5A: NovaScreen (NVS) G Protein-Coupled Receptor Assay for human Serotonin, 5-Hydroxytryptamine Receptor 5A (5HT5A) (AID 2283251). The method in brief:
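Membranes from HEK293 cells, radioligand binding read by filtration and scintillation after 1 h. Single-concentration duplicate testing at 25 uM, then concentration-response for actives; positive-direction fitting relative to DMSO.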

Assay [9] concerns the target rat Monoamine Oxidase, MAO-B, Peripheral (MAOBP), Maob (gene 25750) (UniProt P19643). In words: NVS_ENZ_rMAOBP: NovaScreen (NVS) Enzymatic Assay for rat Monoamine Oxidase, MAO-B, Peripheral (MAOBP) (AID 2283242).
Assay [10] relates to bovine Histamine 1 Receptor (H1), gene 281231. The assay is described as follows: NVS_GPCR_bH1: NovaScreen (NVS) G Protein-Coupled Receptor Assay for bovine Histamine 1 Receptor (H1) (AID 2283246). The procedure, abridged: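 Hits from a 25 uM duplicate primary screen were retested in concentration series (top 50 uM); binding measured as scintillation-counted displacement of radioligand from bovine cerebellar membranes after 1 h, normalised to DMSO.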

For 15 molecules, outcome and AC50 results are on record in PubChem BioAssay (EPA / NIEHS).

By AC50 is commonly meant the concentration at which the activity in the assay is half-maximal.

Records with an inconclusive call do not appear. Activity calls are given as the source filed them. Rule for the calls: active = hit-call score of the fitted dose curve at least 0.9, where 1 is the maximum; inconclusive = response in the unintended direction; inactive = score below 0.9.

guinea pig Leukotriene D4 Receptor (LTD4), CYSLTR1 (gene 100135514), sequence (Q2NNR5 whole entry, looked up): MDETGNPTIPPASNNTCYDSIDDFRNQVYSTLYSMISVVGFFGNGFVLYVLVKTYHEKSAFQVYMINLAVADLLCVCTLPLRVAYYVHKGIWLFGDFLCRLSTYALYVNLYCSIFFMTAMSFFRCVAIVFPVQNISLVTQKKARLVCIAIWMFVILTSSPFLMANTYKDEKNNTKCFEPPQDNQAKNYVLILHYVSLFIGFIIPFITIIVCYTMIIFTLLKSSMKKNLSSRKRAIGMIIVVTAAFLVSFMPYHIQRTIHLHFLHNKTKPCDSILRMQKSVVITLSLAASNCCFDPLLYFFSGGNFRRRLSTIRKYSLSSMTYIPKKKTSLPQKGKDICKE
human Serotonin, 5-Hydroxytryptamine Receptor 5A (5HT5A), HTR5A (gene 3361), sequence (P47898 whole entry, looked up): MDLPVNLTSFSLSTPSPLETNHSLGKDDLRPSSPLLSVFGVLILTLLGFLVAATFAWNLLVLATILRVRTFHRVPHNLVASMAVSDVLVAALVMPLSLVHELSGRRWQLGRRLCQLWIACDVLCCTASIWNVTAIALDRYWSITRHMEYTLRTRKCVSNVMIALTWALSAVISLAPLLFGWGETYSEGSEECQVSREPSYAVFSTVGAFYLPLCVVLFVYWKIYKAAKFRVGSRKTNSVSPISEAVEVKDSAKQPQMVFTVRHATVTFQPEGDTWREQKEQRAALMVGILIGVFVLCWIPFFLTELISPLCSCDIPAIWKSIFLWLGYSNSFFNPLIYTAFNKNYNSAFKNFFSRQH
Adenosine receptor A1 (Bos taurus), sequence (P28190 whole entry, looked up): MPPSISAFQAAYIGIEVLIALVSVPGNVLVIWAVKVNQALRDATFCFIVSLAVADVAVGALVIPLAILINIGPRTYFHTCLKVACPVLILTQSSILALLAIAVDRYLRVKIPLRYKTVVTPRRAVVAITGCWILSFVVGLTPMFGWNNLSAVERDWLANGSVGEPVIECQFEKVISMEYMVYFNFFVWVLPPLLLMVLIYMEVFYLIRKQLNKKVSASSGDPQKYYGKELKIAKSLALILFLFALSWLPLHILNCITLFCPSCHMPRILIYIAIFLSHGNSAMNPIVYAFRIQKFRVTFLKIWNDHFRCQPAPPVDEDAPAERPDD
rat Monoamine Oxidase, MAO-B, Peripheral (MAOBP), Maob (gene 25750), sequence (P19643 whole entry, looked up): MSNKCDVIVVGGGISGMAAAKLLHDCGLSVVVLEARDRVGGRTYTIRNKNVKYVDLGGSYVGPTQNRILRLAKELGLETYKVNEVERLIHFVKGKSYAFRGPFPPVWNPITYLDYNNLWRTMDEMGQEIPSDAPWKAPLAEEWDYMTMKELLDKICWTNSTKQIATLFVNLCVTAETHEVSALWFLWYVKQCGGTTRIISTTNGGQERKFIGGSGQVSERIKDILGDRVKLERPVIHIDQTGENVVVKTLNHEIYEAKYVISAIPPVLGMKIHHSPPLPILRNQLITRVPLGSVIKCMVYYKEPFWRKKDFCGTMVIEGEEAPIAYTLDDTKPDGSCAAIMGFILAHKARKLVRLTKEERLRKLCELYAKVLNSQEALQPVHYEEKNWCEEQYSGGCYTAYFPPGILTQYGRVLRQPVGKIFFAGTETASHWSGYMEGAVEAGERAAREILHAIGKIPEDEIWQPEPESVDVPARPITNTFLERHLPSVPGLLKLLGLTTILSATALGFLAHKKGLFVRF

As for `Cn1sc(Cl)cc1=O`, the outcome in assay [1] was inactive.

As to `CCOC(=O)Nc1cccc(OC(=O)Nc2ccccc2)c1`, the AC50 in [2] was 5.76 µM (active).

On to `C=C(C)C(=O)[O][Sn]([CH2]CCC)([CH2]CCC)[CH2]CCC`, for which the half-maximal activity concentration (AC50) in [3] was 2.56 µM (active); in [4], 6.14 µM (active); in assay [5], 1.86 µM (active); in [6], 36.2 µM (active); in [7] it was 14 µM (active); in [8] it was 2.16 µM (active).

Regarding `C[C@]12CCC(=O)C[C@@H]1CC[C@@H]1[C@@H]2CC[C@]2(C)[C@@H](O)CC[C@@H]12`, in assay [9], the molecule was called inactive.

Regarding `C[C@@H]1C[C@@H]([C@H](O)CC2CC(=O)NC(=O)C2)C(=O)[C@@H](C)C1`, the result in assay [10] was inactive.

For the molecule `CC(=O)[O][Hg][c]1ccccc1`, the AC50 in assay [1] was 25 µM (active); in assay [3], 4.57 µM (active); in assay [4] it was 3.45 µM (active); in [5], 1.58 µM (active); in [6] it was 19.1 µM (active); in [7] it was 6 µM (active). In addition, in assay [8], the AC50 was 0.791 µM (active).

Take `CCN1CCC2(CC1)COc1cc3c(cc12)N(C(=O)c1ccc(-c2ccc(-c4nnc(C)o4)cc2C)cc1)CC3`: the half-maximal activity concentration (AC50) in assay [9] was 19.5 µM (active); in [2] it was 23.4 µM (active); in assay [6] it was 10.2 µM (active); in assay [7], 1.79 µM (active); in assay [8], 23.4 µM (active).

As for `Oc1ccc(-c2ccccc2)cc1`, the AC50 in assay [2] was 13.8 µM (active).

For `COc1cc(-c2ccc(N)c(OC)c2)ccc1N`, the molecule was called inactive in [1].

In the case of `COc1ccc(OC)c(C=O)c1`, in [2], the AC50 was 17.3 µM (active).

In the case of `ClCCBr`, the result in assay [5] was inactive.

As to `O=S(=O)(c1ccc(Cl)cc1)c1ccc(Cl)cc1`, the outcome in assay [2] was inactive.

For `Nc1cccc2ccccc12`, the AC50 in assay [2] was 25 µM (active).

With `CN(C)N=O`, the molecule was classed as inactive in assay [4].

For `O=C1C2(Cl)C3(Cl)C4(Cl)C(Cl)(Cl)C5(Cl)C3(Cl)C1(Cl)C5(Cl)C24Cl` (stereo not given), the molecule was classed as inactive in assay [8].
